Source: PubChem
Pol beta inh-1 = inhibitors of human DNA polymerase beta. Pol beta primer extension/strand displacement, fluorescence kinetic. Potency, µM (titrated, usually from 114 µM), inactives show top-dose activity change, negative = inhibition, most hits filed as inhibitors. 340,000 compounds, 1.3% hits. AID 485314; also: potency is read from the fitted curve at half-maximal effect; % is scaled to controls: 0 for no effect and ±100 for the full control effect
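Pol beta (10 nM) and compounds were preincubated 15 min at room temperature, then 50 nM substrate (final) started primer extension/strand displacement. Reads were taken at 0 and 10 min; concentration-response data were fitted to a four-parameter Hill equation.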
Pol eta inh = blocks human DNA polymerase eta activity; recombinant Pol eta, fluorescent DNA replication assay; Q9Y253; AID 588591; 390,000 compounds, 1.2% hits; Potency, µM (top dose mostly 114 µM), for the others: at the highest dose activity change, negative = inhibition, actives largely listed as inhibitors; also: potency is read from the fitted curve at half-maximal effect; % is scaled to controls: 0 for no effect and ±100 for the full control effect
Target sequence (Q9Y253 whole entry, looked up): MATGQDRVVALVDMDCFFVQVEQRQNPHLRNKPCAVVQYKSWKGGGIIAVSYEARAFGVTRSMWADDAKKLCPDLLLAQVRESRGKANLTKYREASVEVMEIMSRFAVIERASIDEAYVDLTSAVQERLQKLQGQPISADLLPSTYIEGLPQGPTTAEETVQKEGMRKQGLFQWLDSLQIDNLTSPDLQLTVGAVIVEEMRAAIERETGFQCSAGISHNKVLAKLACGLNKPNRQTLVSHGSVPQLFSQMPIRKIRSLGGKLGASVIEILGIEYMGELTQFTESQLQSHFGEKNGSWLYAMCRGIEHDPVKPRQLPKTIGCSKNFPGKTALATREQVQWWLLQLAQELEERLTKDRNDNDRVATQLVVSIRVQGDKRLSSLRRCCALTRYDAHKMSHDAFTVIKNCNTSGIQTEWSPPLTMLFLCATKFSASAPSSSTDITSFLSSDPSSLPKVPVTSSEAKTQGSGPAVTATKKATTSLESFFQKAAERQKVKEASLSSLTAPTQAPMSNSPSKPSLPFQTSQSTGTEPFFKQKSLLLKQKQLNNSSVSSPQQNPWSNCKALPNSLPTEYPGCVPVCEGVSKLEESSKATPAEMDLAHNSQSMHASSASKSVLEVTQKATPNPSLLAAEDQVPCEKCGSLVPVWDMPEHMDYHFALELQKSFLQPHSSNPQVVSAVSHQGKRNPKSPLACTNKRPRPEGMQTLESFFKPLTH
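Pol eta (10 nM) was preincubated with compounds for 15 min at room temperature, after which fluorescent replication substrate (50 nM final) was added to start the reaction. Fluorescence was read kinetically at 0 and 10 min.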
POLI inh = DNA polymerase iota (human) inhibition; Q9UNA4; Pol iota fluorescent replication assay, 10 min; Potency, µM (top dose mostly 115 µM), for inactives: at the highest dose activity, negative = inhibition, usual class: inhibitors; 390,000 compounds, 1% hits; also: potency is read from the fitted curve at half-maximal effect
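Fluorescent replication assay read twice, at 0 min and 10 min after adding 50 nM (final) substrate. Enzyme (10 nM) and compounds were first incubated 15 min at room temperature; enzyme-free buffer wells were negative controls.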
PI5P4K alpha inh = inhibitors of human PI5P4K alpha | P48426 | PI5P4Kalpha enzyme, ADP-Glo luminescence, 60 min; hits give low values | max response, % | 330,000 compounds, 1.2% hits | AID 652105; active = max response of -50% or lower; inconclusive = between -30% and -50%; inactive = -30% or higher; also: value at the top dose of about 77 µM; % is scaled to controls: 0 for no effect and ±100 for the full control effect
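ADP-Glo luminescence end-point read after a 60 min room-temperature kinase reaction of PI5P4Kalpha plus substrate, initiated with ATP at 5 microM final. Buffer: 0.038 M HEPES pH 7.4, EGTA, 0.1% CHAPS, 5% DMSO.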
Pol kappa inh = DNA polymerase kappa (human) inhibition; purified Pol kappa, fluorescent DNA synthesis assay, 10 min; Potency, µM (top dose mostly 107 µM), for the others: at the highest dose activity, negative = inhibition, usual class: inhibitors; 400,000 compounds, 0.53% hits; also: potency is read from the fitted curve at half-maximal effect; % is scaled to controls: 0 for no effect and ±100 for the full control effect
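Pol kappa 10 nM + cpd, 15 min RT; start w/ substrate 50 nM final; fluorescence kinetic read, 0 and 10 min. Neg ctrl: buffer, no enzyme.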
PI4K2A inh = inhibitors of human PI4K2A | Q9BTU6 | purified PI4K2A, ADP-Glo luminescence, 1 h; hits give low values | activity change, negative = inhibition, % at 76.9 µM | 420,000 compounds, 0.13% hits | AID 1346378; in the data active = activity change below about -50%; inconclusive = mostly about -30% to -49%;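 also: -100% = wells without enzyme as full effect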
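PI4K2A activity was measured by ADP-Glo luminescence: enzyme (4 ug/mL stock) and phosphatidylinositol (1.2 mM stock) in Tris pH 7.5/MgCl2/EGTA/Triton X-100 buffer were reacted with ATP (300 microM stock) for one hour at ambient temperature.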
Pol beta inh-2 = Validate hits inhibiting human DNA polymerase beta | shares compounds with Pol beta inh-1 | Pol beta primer extension/strand displacement, fluorescence kinetic | Potency, µM, hits mostly inhibitors | 250 compounds, 87% hits; calls by dose curve; also: potency is read from the fitted curve at half-maximal effect
Klenow inh = counter-screen for DNA polymerase beta inhibitors: Klenow fragment inhibition. shares compounds with Pol beta inh-1. Klenow exo- polymerase counter-screen, fluorescent DNA substrate. activity change, negative = inhibition, % at 57.1 µM. 250 tested, under 10 active
HIV RT inh = inhibits HIV-1 reverse transcriptase in counter-screen. HIV-1 RT polymerase activity, counter-screen. shares compounds with Pol beta inh-1. AID 540301. activity % (negative = inhibition, positive = activation), % at 57.1 µM. 250 tested, under 10 active
POLB valid = DNA polymerase beta inhibition, radiolabeled validation. shares compounds with Pol beta inh-1. radiolabeled primer extension gel assay, phosphorimager. inhibition, % at 10 µM. 110 compounds, 91% hits. AID 540325;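 active = inhibition at 10 µM of 30% or more; inconclusive = no clear call, values can overlap the other calls; inactive = inhibition at 10 µM under 30%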
Pol iota confirm = Human Pol iota inhibitor confirmatory assay; shares compounds with Pol kappa inh; Pol iota primer extension, TAMRA/BHQ fluorescence; Potency, µM, actives largely listed as inhibitors; 1,500 compounds, 77% hits; AID 720496; also: potency is read from the fitted curve at half-maximal effect
* = called active by the depositor; ? = inconclusive; / = no result given; ! = repeats disagree; [ ] = another dose, or the depositor's remark. Shown are actives, neighbours in structure and some others; about 2.8% of the full set was active somewhere. Unless noted, calls follow the shape of the dose curve; as a rule, active = well fitted curve in the direction sought with a large enough effect; inconclusive = small, poorly fitted or top-dose-only effect, or another doubt; inactive = no such curve, though single readings can be large; an effect the other way counts as inactive or inconclusive.

SMILES	Pol beta inh-1	Pol eta inh	POLI inh	PI5P4K alpha inh	Pol kappa inh	PI4K2A inh	Pol beta inh-2	Klenow inh	HIV RT inh	others
CC1=C(/C=C/C(C)=C/C=C/C(C)=C\CO)C(C)(C)CCC1	/	/	/	/	4.5%[19.4 µM]	/	/	/	/
O=C(Nc1ccc2nn(-c3ccccc3)nc2c1)c1ccc(Br)o1	20µM*	79.4µM*	?	/	?	8.1	20*	-18.1	11.7
COc1cccc2sc(Nc3nnc(-c4ccc(F)cc4)o3)nc12	12.6µM*	50.1µM*	-22.9%	?	-22.3%	0.3	35.5*	-2.8	97.0	POLB valid=85.0*
Cc1c(Cc2ccccc2)c(=O)oc2c(O)c(O)ccc12	12.6µM*	?	8.91µM*	-28.1	?	2.5	5.01*	-26.7	39.8
O=C1CNC(=O)/C1=C/c1ccc(O)cc1	35.1%	0.7%	?	/	-18.6%	-7.2	/	/	/
Cc1cc(SCC(=O)c2ccc(O)c(O)c2)nc2ccccc12	14.1µM*	11.2µM*	39.8µM*	-21.8	50.1µM*	-1.4	11.2*	-20.5	?
CCOc1ccccc1CNC(=O)C1CCN(c2nnc(C)c3c(C)n(-c4ccc(C)cc4)nc23)CC1	7.08µM*!	?	-1.2%	0.8	-8.6%	4.6	?	-6.1	43.1
COc1ccc(N2CC(O)=C(c3nc(-c4ccc(Br)cc4)cs3)C2=N)cc1	11.5%	-5.1%	-2.5%	2.4	2.5%	0.0	/	/	/
CCCC(C)NC(=O)Cc1ccc(S(=O)(=O)N2CCOCC2)s1 (stereo not drawn)	/	-8.0%	32.5%	-5.6	18.8%	-2.6	/	/	/
CSCC[C@H](NC(=O)[C@H](Cc1c[nH]c2ccccc12)NC(=O)CCNC(=O)OC(C)(C)C)C(=O)N[C@@H](CC(=O)O)C(=O)N[C@@H](Cc1ccccc1)C(N)=O	/	/	/	/	16.2%[60.1 µM]	0.1	/	/	/
Cc1nn(-c2ccc(N3CCCC3)nn2)c(C)c1CCC(=O)NCc1ccc(OC(C)C)cc1	1.3%	-1.0%	14.1%	/	2.4%	1.9	/	/	/
COc1cc(/C=C(/C#N)c2nc3ccccc3[nH]2)ccc1Oc1ncccc1[N+](=O)[O-]	12.6µM*	?	?	/	-41.2%	11.1	12.6*	-6.6	10.0	Pol iota confirm=?
O=C(CSc1n[nH]c(-c2ccccc2)n1)c1ccc(O)c(O)c1	15.8µM*	39.8µM*	17.8µM*	/	25.1µM*	3.6	31.6*	-27.7	?	POLB valid=25.4
COC(=O)c1sccc1-c1ccc(C(=O)Nc2cccc(Cl)c2)o1	14.1µM*	?	?	-1.4	-29.2%	5.9	17.8*	-0.5	30.6
C#CCn1c(=NC(=O)c2cccs2)sc2cccc(OC)c21	20µM*	?	?	2.1	-11.7%	4.6	31.6*	-9.2	43.3	POLB valid=77.3*
COc1ccccc1CNC(=O)c1ccc(NS(=O)(=O)c2cccs2)cc1	2.2%	-21.3%	132.4%	-11.0	-12.0%	-4.4	/	/	/
Cn1c(SCC(=O)Nc2ccc3nc(SCC(=O)N4CCCC4)sc3c2)nnc1-c1ccc(N)cc1	7.94µM*	?	5.62µM*	?	50.1µM*	-20.4	7.08*	5.2	7.7
O=C(O)CCCC[C@H]1SC[C@H]2NC(=O)N[C@@H]21	/	/	/	/	-6.9%[12 µM]	/	/	/	/
O=C(Nc1cccc([N+](=O)[O-])c1)c1cc2ccccc2cc1O	17.8µM*	?	44.7µM*	-19.4	-27.5%	-6.7	28.2*	-7.8	27.0	POLB valid=97.7*
CCC(C)n1c(=O)c2sccc2n2c(CCCC(=O)NCc3ccccc3Cl)nnc12 (stereo not drawn)	3.8%	-8.0%	20.0%	/	-2.4%	-0.9	/	/	/
O=C(Nc1nc(-c2cc3ccccc3oc2=O)cs1)c1ccco1	8.91µM*	?	-12.0%	-5.0	-8.7%	-0.9	20*	-20.2	42.9	POLB valid=40.9*;Pol iota confirm=?
O=C(O)c1ccc(-c2nc(-c3ccccc3)cs2)cc1	1.7%	-10.7%	?	-29.8	-26.5%	-8.6	/	/	/
CC(=O)N1CCCc2cc(S(=O)(=O)CCC(=O)N3CCN(c4cccc(C)c4)C(C)C3)ccc21 (stereo not drawn)	?	-0.5%	-9.8%	3.0	-9.4%	-1.8	/	/	/
Cc1ccc(Cn2c(CN3CCC(C(=O)NCCc4ccccc4)CC3)cc3ccccc32)cc1	-15.8%	-11.1%	34.8%	/	-9.9%[60.1 µM]	-0.8	/	/	/
COc1ccc(OCC(=O)OCCN2C(=O)c3ccccc3C2=O)cc1	20µM*	-11.9%	5.3%	2.0	-1.1%	-4.4	31.6*	-22.9	-18.8	POLB valid=84.5*
SMILES	Pol beta inh-1	Pol eta inh	POLI inh	PI5P4K alpha inh	Pol kappa inh	PI4K2A inh	Pol beta inh-2	Klenow inh	HIV RT inh	others
CCOC(=O)c1cc(-c2ccc(N3CCOCC3)cc2)nn1-c1ccccc1C(=O)O	12.6µM*	?	?	?	-15.8%	-8.7	20*	10.3	21.1	Pol iota confirm=?
O=C(O)c1ccc(-c2ccc(-c3ccccc3)cc2)s1	15.8µM*	/	/	/	/	/	20*	-4.1	42.8
C#CC1(O)CC[C@H]2[C@@H]3CCC4=CCCC[C@@H]4[C@H]3CC[C@@]21C (stereo partly drawn)	/	/	/	/	/	-2.9	/	/	/
Cc1ccc(NC(=S)NNC(=O)c2cnccn2)cc1	/	/	/	/	/	-19.1	/	/	/
N#Cc1c2nc3ccccc3nc2n2cc(NC(=O)c3ccc(F)cc3)ccc12	6.31µM*	35.5µM*	?	?	?	-15.5	10*	-19.3	0.4
N#Cc1ccc(C(C(=O)NC2CCCCC2)n2c(=O)c(-c3cc4ccccc4[nH]3)nc3ccccc32)cc1 (stereo not drawn)	/	/	/	-2.7	/	2.4	/	/	/
O=C(Nc1cccc(-c2cn3ccccc3n2)c1)c1cc2ccccc2oc1=O	3.98µM*	?	?	/	-17.5%	-10.2	5.62*	28.3	47.5	Pol iota confirm=?
N=c1ccn2c(n1)OC1C(O)[C@@H](CO)O[C@H]12 (stereo partly drawn)	/	/	?	/	5.6%	/	/	/	/
CNc1ccc(Br)cc(C(=O)/C=C/c2cc(OC)ccc2OC)c1=O	12.6µM*	14.1µM*	?	-28.0	?	-13.2	28.2*	5.8	-24.5	POLB valid=43.4*
COc1ccc(C(C(=O)N(C)C2CCCC2)N(Cc2ccc(F)cc2)C(=O)c2csc3ccc(Cl)cc23)cc1OC (stereo not drawn)	/	/	/	/	/	-1.0	/	/	/
